# Test results taken from article PMC7862700, “An all-to-all approach to the identification of sequence-specific readers for epigenetic DNA modifications on cytosine”.
# Tests used:
# Test in all cases: DAPPL (digital affinity profiling via proximity ligation, sequencing); 10 mM Tris-HCl pH 7.5, 50 mM NaCl, 1 mM DTT, 4% glycerol, room temperature, 30 min; GST-TFs on glutathione beads, 16-mer random dsDNA library, 0.1% formaldehyde crosslink after washing; high values mean tight binding
# Conditions in all cases: protein: recombinant; tags: N-terminal GST; dsDNA, one strand shown
# FLI1 = biological target: T1, FLI1 (Homo sapiens, UniProt Q01543 1-452)
# T1 sequence: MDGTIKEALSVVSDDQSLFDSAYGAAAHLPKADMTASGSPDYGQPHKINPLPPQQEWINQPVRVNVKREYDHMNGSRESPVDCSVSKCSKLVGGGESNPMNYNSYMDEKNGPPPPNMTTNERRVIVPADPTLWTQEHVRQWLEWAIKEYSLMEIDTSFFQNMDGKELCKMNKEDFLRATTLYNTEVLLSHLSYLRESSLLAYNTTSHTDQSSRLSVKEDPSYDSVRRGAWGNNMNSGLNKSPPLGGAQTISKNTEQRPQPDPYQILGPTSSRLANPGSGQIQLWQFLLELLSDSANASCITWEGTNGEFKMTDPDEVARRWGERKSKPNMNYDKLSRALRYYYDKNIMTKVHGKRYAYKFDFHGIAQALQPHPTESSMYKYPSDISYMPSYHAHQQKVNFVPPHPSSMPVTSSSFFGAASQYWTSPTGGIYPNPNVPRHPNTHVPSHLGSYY
# Outline: (§1)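 Human transcription factors carrying a GST fusion were produced in yeast, bound to glutathione beads, tagged with DNA barcodes and pooled together with a tag-only sample. Each pool was held with 200 nmole of a random double-stranded 16-mer DNA library in Tris/NaCl/DTT/glycerol buffer for 30 min at room temperature, then washed, crosslinked in 0.1% formaldehyde, proximity-ligated with BsaI/T4 ligase (1 h, 37 °C), PCR-amplified and sequenced on an Illumina NextSeq500. Binding signal is the read frequency of each hexamer for a given factor divided by its frequency in the tag-only sample.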
# ELK1 = biological target: T2, ELK1 (Homo sapiens, UniProt P19419 1-428)
# T2 sequence: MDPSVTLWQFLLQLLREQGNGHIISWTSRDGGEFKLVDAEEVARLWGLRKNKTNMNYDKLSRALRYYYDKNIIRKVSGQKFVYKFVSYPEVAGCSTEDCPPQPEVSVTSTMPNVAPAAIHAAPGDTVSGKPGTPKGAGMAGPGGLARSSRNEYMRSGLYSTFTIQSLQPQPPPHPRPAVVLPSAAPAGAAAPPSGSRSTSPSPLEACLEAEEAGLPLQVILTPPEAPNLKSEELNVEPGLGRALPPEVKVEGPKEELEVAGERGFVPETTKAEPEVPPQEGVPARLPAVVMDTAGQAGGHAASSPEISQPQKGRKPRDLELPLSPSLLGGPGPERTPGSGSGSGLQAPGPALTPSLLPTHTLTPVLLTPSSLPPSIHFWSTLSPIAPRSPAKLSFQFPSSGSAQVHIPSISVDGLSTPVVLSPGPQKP
# Outline: as §1
# GABPA = biological target: T3, GABPA (Homo sapiens, UniProt Q06546 1-454)
# T3 sequence: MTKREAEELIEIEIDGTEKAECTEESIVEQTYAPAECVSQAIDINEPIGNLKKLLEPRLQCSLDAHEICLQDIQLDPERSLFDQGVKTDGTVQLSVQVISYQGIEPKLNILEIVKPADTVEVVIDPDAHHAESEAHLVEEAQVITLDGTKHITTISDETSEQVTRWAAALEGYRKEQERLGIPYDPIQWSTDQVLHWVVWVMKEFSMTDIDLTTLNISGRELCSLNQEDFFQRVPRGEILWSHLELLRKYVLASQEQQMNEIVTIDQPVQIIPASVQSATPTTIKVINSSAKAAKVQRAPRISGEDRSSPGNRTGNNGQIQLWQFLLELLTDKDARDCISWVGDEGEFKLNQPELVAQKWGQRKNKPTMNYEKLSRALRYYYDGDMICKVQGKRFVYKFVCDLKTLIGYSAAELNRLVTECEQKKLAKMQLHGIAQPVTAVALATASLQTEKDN
# Outline: as §1
# ERG = biological target: T4, ERG (Homo sapiens, UniProt P11308 1-479)
# T4 sequence: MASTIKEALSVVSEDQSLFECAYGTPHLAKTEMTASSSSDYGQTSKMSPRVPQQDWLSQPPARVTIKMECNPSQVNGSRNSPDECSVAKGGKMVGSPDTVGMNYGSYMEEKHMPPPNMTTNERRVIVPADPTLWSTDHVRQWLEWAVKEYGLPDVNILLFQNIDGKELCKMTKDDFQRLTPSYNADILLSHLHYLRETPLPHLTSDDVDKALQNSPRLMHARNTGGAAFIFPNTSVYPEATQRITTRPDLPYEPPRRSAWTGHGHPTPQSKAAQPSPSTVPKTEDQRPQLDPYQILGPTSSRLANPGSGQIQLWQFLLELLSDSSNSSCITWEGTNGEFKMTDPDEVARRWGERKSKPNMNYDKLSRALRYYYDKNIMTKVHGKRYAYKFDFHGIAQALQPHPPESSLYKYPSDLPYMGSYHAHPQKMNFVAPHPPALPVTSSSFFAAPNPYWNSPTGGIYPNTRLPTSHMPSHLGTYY
# Outline: as §1
# ELF1 = ELF1 (Homo sapiens, UniProt P32519 1-619)
# Chain of ELF1 (P32519 whole entry): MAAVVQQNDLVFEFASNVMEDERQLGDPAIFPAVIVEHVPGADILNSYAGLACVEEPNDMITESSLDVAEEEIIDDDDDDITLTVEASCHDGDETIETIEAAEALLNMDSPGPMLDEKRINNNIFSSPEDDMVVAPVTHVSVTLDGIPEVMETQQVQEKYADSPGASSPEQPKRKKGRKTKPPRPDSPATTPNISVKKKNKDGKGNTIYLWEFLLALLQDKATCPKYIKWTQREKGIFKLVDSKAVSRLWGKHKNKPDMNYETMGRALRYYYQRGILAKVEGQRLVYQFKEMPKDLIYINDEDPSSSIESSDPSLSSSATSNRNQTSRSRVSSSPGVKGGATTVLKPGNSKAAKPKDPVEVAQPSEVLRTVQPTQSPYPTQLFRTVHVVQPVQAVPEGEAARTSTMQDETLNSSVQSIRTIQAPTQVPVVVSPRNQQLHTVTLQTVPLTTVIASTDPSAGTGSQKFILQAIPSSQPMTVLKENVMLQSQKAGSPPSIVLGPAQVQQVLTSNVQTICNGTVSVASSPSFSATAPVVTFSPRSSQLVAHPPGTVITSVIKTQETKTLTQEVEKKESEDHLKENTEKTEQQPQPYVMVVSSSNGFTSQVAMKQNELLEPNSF
# Outline: as §1
# EHF = biological target: T5, EHF (Homo sapiens, UniProt Q9NZC4 1-300)
# T5 sequence: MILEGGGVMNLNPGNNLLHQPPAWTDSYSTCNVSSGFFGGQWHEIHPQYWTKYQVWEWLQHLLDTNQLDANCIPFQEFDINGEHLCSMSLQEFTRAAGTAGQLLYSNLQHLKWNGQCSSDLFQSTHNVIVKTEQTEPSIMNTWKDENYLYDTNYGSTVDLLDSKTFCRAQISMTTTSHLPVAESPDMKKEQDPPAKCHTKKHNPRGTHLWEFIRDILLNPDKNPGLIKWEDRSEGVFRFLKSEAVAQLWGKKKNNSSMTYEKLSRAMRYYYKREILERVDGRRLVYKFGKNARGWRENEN
# Outline: as §1
# SPI1 = SPI1 (Homo sapiens, UniProt P17947 1-270)
# Outline: as §1
# SPIB = SPIB (Homo sapiens, UniProt Q01892 1-262)
# Chain of SPIB (Q01892 whole entry): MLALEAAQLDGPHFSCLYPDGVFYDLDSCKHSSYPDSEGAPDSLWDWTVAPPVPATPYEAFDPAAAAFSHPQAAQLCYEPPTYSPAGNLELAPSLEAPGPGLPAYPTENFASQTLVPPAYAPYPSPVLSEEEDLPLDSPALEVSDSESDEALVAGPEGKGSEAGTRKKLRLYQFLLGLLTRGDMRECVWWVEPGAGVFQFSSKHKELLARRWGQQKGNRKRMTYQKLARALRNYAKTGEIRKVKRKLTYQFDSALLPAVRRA
# Outline: as §1
# ELK3 = biological target: T6, ELK3 (Homo sapiens, UniProt P41970 1-407)
# T6 sequence: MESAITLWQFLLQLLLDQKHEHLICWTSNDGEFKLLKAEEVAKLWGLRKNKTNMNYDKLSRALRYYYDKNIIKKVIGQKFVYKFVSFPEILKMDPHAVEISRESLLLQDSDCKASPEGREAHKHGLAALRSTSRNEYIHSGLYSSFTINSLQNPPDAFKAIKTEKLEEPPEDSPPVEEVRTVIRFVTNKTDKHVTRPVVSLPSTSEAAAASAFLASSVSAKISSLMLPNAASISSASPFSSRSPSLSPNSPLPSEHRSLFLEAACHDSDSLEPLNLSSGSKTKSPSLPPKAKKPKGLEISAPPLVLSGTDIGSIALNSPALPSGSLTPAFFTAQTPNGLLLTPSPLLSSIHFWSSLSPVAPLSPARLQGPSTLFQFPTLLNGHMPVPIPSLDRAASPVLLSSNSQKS
# Outline: as §1
# FEV = biological target: T7, FEV (Homo sapiens, UniProt Q99581 1-238)
# T7 sequence: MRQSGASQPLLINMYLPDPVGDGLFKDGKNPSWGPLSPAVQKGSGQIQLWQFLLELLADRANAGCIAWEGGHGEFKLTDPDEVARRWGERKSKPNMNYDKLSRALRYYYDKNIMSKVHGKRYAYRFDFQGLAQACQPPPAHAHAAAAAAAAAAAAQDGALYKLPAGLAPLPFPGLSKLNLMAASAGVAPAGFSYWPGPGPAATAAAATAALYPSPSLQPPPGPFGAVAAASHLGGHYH
# Outline: as §1
# ETV5 = ETV5 (Homo sapiens, UniProt P41161 1-510)
# Chain of ETV5 (P41161 whole entry): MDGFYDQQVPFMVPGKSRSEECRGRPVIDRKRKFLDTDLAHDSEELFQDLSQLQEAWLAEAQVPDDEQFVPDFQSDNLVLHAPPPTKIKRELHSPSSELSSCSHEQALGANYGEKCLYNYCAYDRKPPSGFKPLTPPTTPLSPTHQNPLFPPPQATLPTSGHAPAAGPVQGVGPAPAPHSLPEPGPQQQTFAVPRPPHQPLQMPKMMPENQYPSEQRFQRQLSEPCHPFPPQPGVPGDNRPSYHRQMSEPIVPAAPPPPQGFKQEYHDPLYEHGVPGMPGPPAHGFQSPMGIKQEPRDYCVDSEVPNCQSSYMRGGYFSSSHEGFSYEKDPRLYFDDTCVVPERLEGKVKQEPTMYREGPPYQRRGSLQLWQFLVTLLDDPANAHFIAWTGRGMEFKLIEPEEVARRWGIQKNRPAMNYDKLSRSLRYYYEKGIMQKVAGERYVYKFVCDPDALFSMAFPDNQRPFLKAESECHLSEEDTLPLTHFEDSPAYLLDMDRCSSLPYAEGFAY
# Outline: as §1
# SPIC = biological target: T8, SPIC (Homo sapiens, UniProt Q8N5J4 1-248)
# T8 sequence: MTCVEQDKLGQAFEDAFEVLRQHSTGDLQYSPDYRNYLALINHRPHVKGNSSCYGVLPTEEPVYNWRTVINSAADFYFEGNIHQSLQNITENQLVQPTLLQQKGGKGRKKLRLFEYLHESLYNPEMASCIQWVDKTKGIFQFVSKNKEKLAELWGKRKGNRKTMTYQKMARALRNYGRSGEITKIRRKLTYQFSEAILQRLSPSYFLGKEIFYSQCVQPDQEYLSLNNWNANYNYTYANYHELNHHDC
# Outline: as §1
# ELF4 = ELF4 (Homo sapiens, UniProt Q99607 1-663)
# Chain of ELF4 (Q99607 whole entry): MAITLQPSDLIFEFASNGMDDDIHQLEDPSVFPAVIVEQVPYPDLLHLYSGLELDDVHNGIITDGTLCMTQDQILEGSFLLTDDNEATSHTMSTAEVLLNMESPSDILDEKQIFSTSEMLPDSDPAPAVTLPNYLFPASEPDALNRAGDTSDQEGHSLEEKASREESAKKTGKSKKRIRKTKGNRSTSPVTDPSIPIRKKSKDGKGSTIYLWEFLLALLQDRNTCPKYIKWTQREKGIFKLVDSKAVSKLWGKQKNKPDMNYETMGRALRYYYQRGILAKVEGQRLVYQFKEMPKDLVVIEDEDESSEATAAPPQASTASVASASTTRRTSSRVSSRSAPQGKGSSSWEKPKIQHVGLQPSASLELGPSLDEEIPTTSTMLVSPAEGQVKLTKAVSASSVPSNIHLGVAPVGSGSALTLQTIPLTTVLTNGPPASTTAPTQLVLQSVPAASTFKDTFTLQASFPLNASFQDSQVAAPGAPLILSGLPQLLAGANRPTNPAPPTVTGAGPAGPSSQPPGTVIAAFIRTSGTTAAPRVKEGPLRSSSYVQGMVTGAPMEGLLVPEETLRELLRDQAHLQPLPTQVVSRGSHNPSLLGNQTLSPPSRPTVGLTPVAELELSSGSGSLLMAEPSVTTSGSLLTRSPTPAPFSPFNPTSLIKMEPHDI
# Outline: as §1
# ELK4 = biological target: T9, ELK4 (Homo sapiens, UniProt P28324-2 1-405)
# T9 sequence: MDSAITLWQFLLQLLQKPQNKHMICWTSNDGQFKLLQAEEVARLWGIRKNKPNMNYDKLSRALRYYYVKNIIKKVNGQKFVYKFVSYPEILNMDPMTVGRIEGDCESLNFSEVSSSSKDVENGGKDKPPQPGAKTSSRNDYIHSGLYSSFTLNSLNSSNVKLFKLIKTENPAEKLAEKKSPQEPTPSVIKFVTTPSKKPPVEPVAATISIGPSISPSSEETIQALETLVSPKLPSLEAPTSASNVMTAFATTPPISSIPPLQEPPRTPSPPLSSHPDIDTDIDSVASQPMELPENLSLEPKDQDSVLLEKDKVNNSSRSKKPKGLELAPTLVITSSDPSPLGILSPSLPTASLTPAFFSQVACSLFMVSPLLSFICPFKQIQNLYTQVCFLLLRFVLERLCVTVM
# Outline: as §1
# ELF3 = biological target: T10, ELF3 (Homo sapiens, UniProt P78545 1-371)
# T10 sequence: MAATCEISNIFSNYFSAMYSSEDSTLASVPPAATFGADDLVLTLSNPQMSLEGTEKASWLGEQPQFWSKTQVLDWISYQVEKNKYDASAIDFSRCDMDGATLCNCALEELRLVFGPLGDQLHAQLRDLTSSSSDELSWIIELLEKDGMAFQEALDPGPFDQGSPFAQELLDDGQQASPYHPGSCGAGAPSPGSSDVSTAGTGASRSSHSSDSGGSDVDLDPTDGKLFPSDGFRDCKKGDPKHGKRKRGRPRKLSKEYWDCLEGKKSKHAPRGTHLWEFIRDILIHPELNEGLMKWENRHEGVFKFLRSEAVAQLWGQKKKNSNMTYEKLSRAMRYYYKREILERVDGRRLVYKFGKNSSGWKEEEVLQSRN
# Outline: as §1
# CRX = CRX (Homo sapiens, UniProt O43186 1-299)
# Chain of CRX (O43186 whole entry): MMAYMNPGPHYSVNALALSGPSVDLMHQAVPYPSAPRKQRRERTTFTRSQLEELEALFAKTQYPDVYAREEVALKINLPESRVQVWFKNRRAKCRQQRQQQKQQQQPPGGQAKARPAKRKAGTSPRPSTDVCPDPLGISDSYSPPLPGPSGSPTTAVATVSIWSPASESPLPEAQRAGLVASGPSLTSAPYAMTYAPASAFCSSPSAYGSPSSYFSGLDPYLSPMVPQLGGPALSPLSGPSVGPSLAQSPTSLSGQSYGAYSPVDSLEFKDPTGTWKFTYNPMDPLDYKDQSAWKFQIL
# Outline: as §1
# ETV1 = ETV1 (Homo sapiens, UniProt P50549 1-477)
# Chain of ETV1 (P50549 whole entry): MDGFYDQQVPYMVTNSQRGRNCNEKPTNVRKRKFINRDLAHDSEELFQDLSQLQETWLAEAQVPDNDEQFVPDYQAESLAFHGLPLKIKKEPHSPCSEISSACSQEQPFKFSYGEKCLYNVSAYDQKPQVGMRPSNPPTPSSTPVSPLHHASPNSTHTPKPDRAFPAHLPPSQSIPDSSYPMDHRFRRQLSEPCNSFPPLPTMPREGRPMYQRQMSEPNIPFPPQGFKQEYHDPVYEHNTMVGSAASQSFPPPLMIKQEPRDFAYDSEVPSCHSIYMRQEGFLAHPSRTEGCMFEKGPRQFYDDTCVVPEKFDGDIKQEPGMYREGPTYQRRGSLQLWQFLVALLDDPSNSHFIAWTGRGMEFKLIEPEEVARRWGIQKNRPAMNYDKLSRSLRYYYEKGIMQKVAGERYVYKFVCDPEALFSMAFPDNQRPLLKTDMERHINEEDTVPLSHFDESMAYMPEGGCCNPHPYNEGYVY
# Outline: as §1
# ETV2 = biological target: T11, ETV2 (Homo sapiens, UniProt O00321 1-342)
# T11 sequence: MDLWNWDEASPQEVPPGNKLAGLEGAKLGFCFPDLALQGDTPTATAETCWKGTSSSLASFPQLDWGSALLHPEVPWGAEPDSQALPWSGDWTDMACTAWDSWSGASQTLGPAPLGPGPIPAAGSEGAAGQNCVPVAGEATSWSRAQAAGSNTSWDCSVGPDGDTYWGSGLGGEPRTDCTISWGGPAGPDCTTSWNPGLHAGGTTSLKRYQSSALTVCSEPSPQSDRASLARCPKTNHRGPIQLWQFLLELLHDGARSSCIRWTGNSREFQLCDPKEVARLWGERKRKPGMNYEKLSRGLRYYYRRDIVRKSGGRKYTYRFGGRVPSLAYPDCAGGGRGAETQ
# Outline: as §1
Sequence,binding signal (FLI1),binding signal (ELK1),binding signal (GABPA),binding signal (ERG),binding signal (ELF1),binding signal (EHF),binding signal (SPI1),binding signal (SPIB),binding signal (ELK3),binding signal (FEV),binding signal (ETV5),binding signal (SPIC),binding signal (ELF4),binding signal (ELK4),binding signal (ELF3),binding signal (CRX),binding signal (ETV1),binding signal (ETV2)
CCCCGC,"1.12 fold enrichment (6-mer frequency, TF over GST control)","1.19 fold enrichment (6-mer frequency, TF over GST control)","1.2 fold enrichment (6-mer frequency, TF over GST control)","1.19 fold enrichment (6-mer frequency, TF over GST control)","1.27 fold enrichment (6-mer frequency, TF over GST control)","1.26 fold enrichment (6-mer frequency, TF over GST control)","1.11 fold enrichment (6-mer frequency, TF over GST control)","1.19 fold enrichment (6-mer frequency, TF over GST control)","1.06 fold enrichment (6-mer frequency, TF over GST control)","1.14 fold enrichment (6-mer frequency, TF over GST control)","1.18 fold enrichment (6-mer frequency, TF over GST control)","1.34 fold enrichment (6-mer frequency, TF over GST control)","1.24 fold enrichment (6-mer frequency, TF over GST control)","1.36 fold enrichment (6-mer frequency, TF over GST control)","1.29 fold enrichment (6-mer frequency, TF over GST control)","1.01 fold enrichment (6-mer frequency, TF over GST control)","1.17 fold enrichment (6-mer frequency, TF over GST control)",–
ACGCAC,"1.06 fold enrichment (6-mer frequency, TF over GST control)","1.09 fold enrichment (6-mer frequency, TF over GST control)","1.04 fold enrichment (6-mer frequency, TF over GST control)","1.02 fold enrichment (6-mer frequency, TF over GST control)","1.06 fold enrichment (6-mer frequency, TF over GST control)","1.03 fold enrichment (6-mer frequency, TF over GST control)","1.03 fold enrichment (6-mer frequency, TF over GST control)","1.07 fold enrichment (6-mer frequency, TF over GST control)","1.09 fold enrichment (6-mer frequency, TF over GST control)","1.05 fold enrichment (6-mer frequency, TF over GST control)","1.09 fold enrichment (6-mer frequency, TF over GST control)","1.01 fold enrichment (6-mer frequency, TF over GST control)","1.05 fold enrichment (6-mer frequency, TF over GST control)","1.06 fold enrichment (6-mer frequency, TF over GST control)",–,–,"1.1 fold enrichment (6-mer frequency, TF over GST control)","1.22 fold enrichment (6-mer frequency, TF over GST control)"
